From PubChem BioAssay (NCI)
Several values for one entry are separate records, joined by “and”; a condition that tells them apart may be missing. Equal values may be shown once. About 83,000 compounds went through this panel and 20% of them were active in at least one assay; those are over-represented in the sample as a whole.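 Treatment: one concentration, 48 hours, 96-well format. Scoring: percent growth, with anything below 10 considered active.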 Unmarked numbers belong to inactive results. Activity calls are given as the source filed them.

Tests used:
Assay in all cases: NCI-60 one-dose screen, 48 h (100 = growth as untreated, 0 = no growth, -100 = all killed)
Details in all cases: 10 µM unless noted
NCI-H23 lung = test system: NCI-H23 lung
NCI-H226 lung = test system: NCI-H226 lung
NCI-H322M lung = test system: NCI-H322M lung
HOP-62 NSCLC = test system: HOP-62 NSCLC
NCI-H460 lung = test system: NCI-H460 lung
HOP-92 NSCLC = test system: HOP-92 NSCLC
NCI-H522 lung = test system: NCI-H522 lung
A549/ATCC NSCLC = test system: A549/ATCC NSCLC
786-0 renal = test system: 786-0 renal
COLO 205 colon = test system: COLO 205 colon

| Structure (SMILES) | growth (NCI-H23 lung) | growth (NCI-H226 lung) | growth (NCI-H322M lung) | growth (HOP-62 NSCLC) | growth (NCI-H460 lung) | growth (HOP-92 NSCLC) | growth (NCI-H522 lung) | growth (A549/ATCC NSCLC) | growth (786-0 renal) | growth (COLO 205 colon) |
| --- | --- | --- | --- | --- | --- | --- | --- | --- | --- | --- |
| CN(C)c1ccc(N)cc1 | 96.6% and 10.7% | 101% and 82.3% | 95.3% and 111% | 93.7% and 47.1% | 103% and 54.2% | 98.1% and 41.6% | 85.1% | 97.2% and 33.1% | 109% | 103% and 43.1% |
| O=[N+]([O-])c1ccc2scc3c4ccccc4nc-3c2c1 | 30.7% | -32.4% (active) | 58.1% | 2.95% (active) | 42.7% | -61.8% (active) | -88.8% (active) | 18.9% | -82.9% (active) | -55.6% (active) |
| C=CC[PH+](c1ccccc1)c1ccccc1.C=CC[PH+](c1ccccc1)c1ccccc1.[Pt+2].[S-]c1nc2ccccc2[nH]1.[S-]c1nc2ccccc2[nH]1 | -12.4% (active) | -20.6% (active) | 6.44% (active) | -0.445% (active) | -6.83% (active) | -44.3% (active) | -44.2% (active) | -3.29% (active) | -4.36% (active) | -36.7% (active) |
| NC1CN2CCC1CC2 (stereo not given) | 98.7% | 101% | 96.5% | 101% | 109% | 77.7% | 97.9% | 105% | 89.4% | 104% |
| C[C@@]12CCCc3coc(c31)C(=O)c1cc3c(cc12)C(=O)C1=C(NCCS1(=O)=O)C3=O | -36.4% (active) | 7.87% (active) | -6.28% (active) | -9.65% (active) | 0.0882% (active) | -30.6% (active) | -55.6% (active) | -10.7% (active) | 6.38% (active) | -78.1% (active) |
| CC/C(=C(\c1ccc(OCCN2CCOCC2)cc1)c1ccc(OC(=O)Cc2ccccc2)cc1)c1ccc(Cl)cc1 | 104% | 106% | 87.9% | 103% | 106% | 94.4% | 92.8% | 101% | 107% | 120% |
| O=C/C=C/c1ccco1 | 101% | 107% | 111% | 94.7% | 111% | 94.3% | 92% | 85.6% | 100% | 115% |
| O=C(O)c1cc([N+](=O)[O-])cc([N+](=O)[O-])c1 | 107% | 97% | 105% | 85.6% | 106% | 88.2% | 67.9% | 79.6% | 97.9% | 118% |
| C[C@]12CC[C@@H](OC(=O)N(CCCl)N=O)C[C@@H]1CC[C@@H]1[C@@H]2CC[C@]2(C)C(=O)CC[C@@H]12 | 74.7% | 88% | 57.5% | 38.6% | -67.5% (active) | -10.2% (active) | 51.1% | 10.3% | 28.4% | -72.1% (active) |
| C/C(=N/OC(=O)N(C)C)c1ccc(Cl)c(Cl)c1 | 98.2% | 102% | 96.1% | 107% | 107% | 102% | 102% | 82.7% | 103% | 111% |
| COc1cc(C=C2C(=O)NC(=O)NC2=O)ccc1O | 98.1% | 96.1% | 117% | 100% | 108% | 113% | 96.9% | 102% | 99.7% | 109% |
| COc1cc2c(cc1OC)-c1c3c(cc4c1[C@@H](C2)N(C)CC4)OCO3 | 51.3% | 51% | 36.9% | 44.3% | 17.3% | 6.02% (active) | 5.61% (active) | 53.3% | 40.2% | 31.4% |
